An excerpt weighted towards active compounds, which were near 1.5% of everything screened.
E coli Lon inh – inhibitors of E. coli Lon protease. P0A9M0. purified E. coli Lon protease, fluorescence polarization. inhibition, % at 7.94 µM. actives 0.42% (n = 360,000); in the data active = inhibition above about 13%, passing the limit was not always enough;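 also: 0% = enzyme with probe and DMSO and 100% = no enzyme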
EBV gp42 block – inhibitors of Epstein-Barr virus glycoprotein 42; Q1HVG2; Fluorescence polarization binding assay, mP read-out; inhibition, % (tested at 21.74 µM); actives 0.42% (n = 220,000); in the data active = inhibition above about 50%
Target sequence (Q1HVG2 whole entry, looked up): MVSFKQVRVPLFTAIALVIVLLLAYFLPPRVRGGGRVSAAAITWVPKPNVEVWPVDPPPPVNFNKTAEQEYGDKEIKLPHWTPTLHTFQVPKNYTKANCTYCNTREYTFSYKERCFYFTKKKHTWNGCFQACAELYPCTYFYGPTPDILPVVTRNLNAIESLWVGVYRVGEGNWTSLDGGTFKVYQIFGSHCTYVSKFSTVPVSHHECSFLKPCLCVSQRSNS
Bcl-xL primary – blocks human Bcl-xL binding to Bim BH3 peptide. AID 2129. inhibition, % at 10.9 µM. Q07817. GST-Bcl-xL / FITC-Bim BH3 peptide fluorescence polarization. actives 0.7% (n = 320,000);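 active = inhibition above the mean of all tested compounds plus 3 SD, cutoff set per campaign, cut at about 30% in these data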;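 also: 0% = DMSO wells and 100% = unlabeled Bim-BH3 peptide competitor; inhibitors lower millipolarization by displacing the labeled peptide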
GLD-1 TGE inh – GLD-1-TGE RNA interaction inhibition (C. elegans); Q17339; purified GLD-1 + fluorescein TGE RNA, fluorescence polarization; inhibition, % at 5.96 µM; actives 0.44% (n = 320,000); AID 2280;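 active = percent inhibition above a per-plate cutoff, the plate mean of test compounds plus 3 SD, cut at about 30% in these data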;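 also: 0% = DMSO wells with GLD-1 and probe and 100% = wells lacking GLD-1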
MEX-5 binding – C. elegans MEX-5 TCR-2 RNA binding activity; MEX-5/FITC-TCR2 RNA binding, fluorescence polarization; hits give low values; activity score (negative = inhibition of binding), % at 10 µM; actives 0.38% (n = 300,000); AID 1832;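 active = inhibition past about -25% in most replicates, and total fluorescence under double the plate's negative control median, limit read from the data; inconclusive = replicates evenly split on the limit, or fluorescence at least double controls; inactive = too little inhibition in most replicates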;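 also: 0% = DMSO and -100% = 5 µM competing unlabeled TCR2 RNA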
MCL1-BIM inh – disrupts human MCL1 binding to BIM-BH3 peptide. GST-MCL1 / FITC-Bim-BH3 fluorescence polarization. inhibition, % at 10.9 µM. actives 0.68% (n = 320,000). AID 2057;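 active = inhibition above the mean inhibition of all tested compounds plus 3 SD, set per campaign, cut at about 40% in these data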;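 also: 0% = DMSO wells and 100% = unlabeled Bim-BH3 peptide control; higher means more loss of mP so more displacement of Bim peptide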
Target sequence (Q07820 whole entry, looked up): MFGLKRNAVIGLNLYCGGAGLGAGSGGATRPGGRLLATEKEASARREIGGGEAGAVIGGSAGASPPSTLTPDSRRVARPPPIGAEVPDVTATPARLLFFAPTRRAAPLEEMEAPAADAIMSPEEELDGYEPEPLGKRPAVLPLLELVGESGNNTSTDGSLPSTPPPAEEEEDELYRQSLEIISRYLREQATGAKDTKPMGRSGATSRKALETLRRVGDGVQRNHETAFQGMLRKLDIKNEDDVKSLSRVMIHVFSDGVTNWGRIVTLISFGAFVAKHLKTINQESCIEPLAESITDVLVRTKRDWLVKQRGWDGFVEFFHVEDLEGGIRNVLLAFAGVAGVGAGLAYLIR
Bcl-xL conf – Bcl-xL (human) inhibition, MCL1 counter-screen confirmation | shares compounds with MCL1-BIM inh | GST-Bcl-xL / FITC-Bim BH3 peptide FP binding | inhibition, % at 10.9 µM | actives 54% (n = 1,700) | AID 2166;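 active = inhibition above a cutoff equal to the mean inhibition of all tested compounds plus 3 SD, cut at about 30% in these data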;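 also: 0% = DMSO wells and 100% = unlabeled Bim BH3 control peptide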
MCL1 BIM confirm – MCL1-BIM-BH3 interaction inhibition, confirmation; shares compounds with MCL1-BIM inh; GST-MCL1 / FITC-Bim-BH3 fluorescence polarization; inhibition, % at 10.9 µM; actives 61% (n = 1,700); AID 2168;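 active = inhibition above the average of all tested compounds plus 3 SD, cut at about 40% in these data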;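 also: 0% = DMSO wells and 100% = unlabeled Bim-BH3 control peptide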
The depositor's hits bear a star; ? = inconclusive; nt = no result shown.

SMILES	E coli Lon inh	EBV gp42 block	Bcl-xL primary	GLD-1 TGE inh	MEX-5 binding	MCL1-BIM inh	Bcl-xL conf	MCL1 BIM confirm
CC1(O)C(=O)C=C2C=C(c3ccsc3)OC=C2C1=O (stereo not drawn)	nt	nt	25	11	0	52*	33*	73*
COc1ccc(C(=O)N2CCn3c(C)ccc3C2C)cc1 (stereo not drawn)	-13	9	47*	14	1	49*	12	11
CN(CC(=O)Nc1ccccc1C(=O)NC1CC1)Cc1cccs1	-11	nt	-3	-2	nt	-3	nt	nt
Cc1ccc2nc3c(cc(C(=O)NCc4ccco4)c(=N)n3C3CCCC3)c(=O)n2c1	-2	nt	69*	37*	-12	83*	74*	94*
CN(CC(=O)N1CCc2[nH]c3ccc(F)cc3c2C1)CC1OCCO1	nt	0	10	4	-6	7	nt	nt
COc1cc2c3nnc(-c4ccc(F)cc4)c-3cn(Cc3ccccc3)c2cc1OC	-5	-44	82*	-2	?	68*	64*	63*
CC(OC(=O)c1cc(=O)[nH]c2ccccc12)C(=O)c1ccccc1 (stereo not drawn)	9	-3	-2	1	2	143*	3	-3
N#Cc1c(=O)c2nc(NCc3ccccc3)ncc2n2ccccc12	2	7	44*	20	-4	53*	32*	43*
N#C/C(=C\c1cc(O)c(O)c(O)c1)C(N)=O	-18	-54	27	-19	-27*	53*	19	4
O=C(O)CCNc1ccc(NCCC(=O)O)c2c1C(=O)c1ccccc1C2=O	26	nt	114*	77*	-55*	154*	102*	130*
COCCNC(=O)C1CCCN(S(=O)(=O)c2cccc3nsnc23)C1 (stereo not drawn)	-2	nt	7	5	0	-1	nt	nt
CCCCC1=CC2=C(c3ccco3)C(=O)C(C)(OC(=O)c3ccc(OC)cc3)C(=O)C2=CN1C1CCCCC1 (stereo not drawn)	14	10	46*	39*	-1	52*	41*	59*
O=C(COc1ccc(Br)cc1)OCCN1CCCCC1	-3	nt	-1	10	1	3	nt	nt
O=C1C2CC=C(Cl)CC2C(=O)N1CC1OCCc2ccccc21 (stereo not drawn)	17	5	11	2	-7	7	nt	nt
O=C1c2ccccc2C(=O)N1Cc1ccco1	-2	-3	4	-3	0	-2	nt	nt
O=C(Nc1nnc(C2CC2)s1)c1ccc(Cl)nc1	-13	nt	1	0	nt	178*	-1	0
O=S(=O)(O)c1cc(O)ccc1O	6	nt	8	2	nt	6	nt	nt
COc1ccc(CC(=O)NCc2ccc3c(c2)cc(C)n3C)cc1	5	0	17	12	2	9	nt	nt
CC1CC(=O)Nc2ccccc2N1S(=O)(=O)c1cccc(Cl)c1 (stereo not drawn)	6	3	-1	0	-1	2	nt	nt
C=CCc1c(C)[nH]c2c(OC)cccc2c1=S	10	2	12	-5	2	8	nt	nt
O=[N+]([O-])c1ccc(/C=C/C2=NN(c3ccccc3)C(c3ccco3)C2)cc1 (stereo not drawn)	-149	-22	67*	-20	nt	67*	93*	109*
CN1CCN(C(=O)c2ccc(CNS(=O)(=O)c3ccc(F)c(Cl)c3)cc2)CC1	-2	nt	nt	nt	-1	nt	nt	nt
N#Cc1c(SCC(=O)Nc2nc3ccc(Br)cc3s2)sc2c(O)cc(=O)[nH]c12	-27	nt	19	-8	-2	48*	23	54*
O=S(=O)(c1cccc(-n2cnnn2)c1)N1CCOCC1	-1	-10	-2	0	1	3	nt	nt
CCOC(=O)C(C#N)=C1CCN(Cc2ccccc2)CC1	8	nt	58*	29	-1	60*	36*	36
SMILES	E coli Lon inh	EBV gp42 block	Bcl-xL primary	GLD-1 TGE inh	MEX-5 binding	MCL1-BIM inh	Bcl-xL conf	MCL1 BIM confirm
COc1ccc(N2C3=C(CC4=C2CCCC4=O)C(=O)CCC3)cc1	-3	19	75*	7	-4	77*	32*	31
CCOCCCn1c(=S)[nH]c2cc(C(=O)N3CCN(C)CC3)ccc2c1=O	-7	-6	0	0	-1	2	nt	nt
Cc1ccc(C)c2c1c1ccccc1n2C	2	-6	0	0	0	-9	nt	nt
Cc1cc(Nc2ccccc2C(=O)O)nc2nc3ccccc3c(=O)n12	-1	-4	3	2	2	7	nt	nt
CCCCn1c(N)c(NCc2ccccc2OC)c(=O)[nH]c1=O	8	-13	15	21	3	17	nt	nt
O=c1nc(/C=C/c2ccc(-c3ccc(F)cc3)o2)cc(C(F)(F)F)[nH]1	nt	1	11	-11	0	44*	40*	22
C[C@@H]1COC(=O)[C@@H](Cc2ccc(F)cc2)C/C=C\C[C@@H](CC(=O)NCCO)C(=O)N1	0	nt	nt	-1	nt	nt	nt	nt
COc1ccc(NC(=O)COc2cccc(C(F)(F)F)c2)cn1	11	nt	71*	61*	2	70*	82*	92*
CN(CC(=O)Nc1ccccc1Cl)C(=O)CN1C(=O)C2CCCCC2C1=O (stereo not drawn)	-8	nt	3	5	0	0	nt	nt
S=C(Nc1ccc2nccnc2c1)N1CCOCC1	2	7	8	2	0	4	nt	nt
O=C(CC(O)c1ccccc1)Nc1ccccn1 (stereo not drawn)	-11	nt	nt	nt	nt	nt	nt	nt
COc1ccc(C2CC(c3ccc(OC)cc3OC(C)=O)=NN2C(=O)c2ccccc2)cc1 (stereo not drawn)	-1	nt	9	-7	-2	92*	36*	49*
Cn1cc(/C=N/NC(=O)c2cc3cc(Br)ccc3o2)c2ccccc21	-6	-37	-11	5	-1	-12	nt	nt
Cc1ccccc1-c1nc(Cc2ccccc2)no1	-2	-4	6	7	0	44*	3	-4
COCCC1CCCCN1C(=O)c1ccc(OC2CCN(C(C)=O)CC2)c(OC)c1 (stereo not drawn)	-3	nt	-1	0	-2	-1	nt	nt
c1coc(-c2nc(-c3ccco3)c(-c3ccco3)nc2-c2ccco2)c1	17*	63*	80*	23	3	106*	18	57*
COCCCNc1c2c3c(cccc3[nH]c1=O)C(=O)c1ccccc1-2	-38	-88	117*	75*	nt	124*	126*	137*
Cc1ccc(C(=O)NCC(=O)NC2CCCCCC2)cc1	1	nt	4	-8	1	8	nt	nt

Assay outcomes as filed in PubChem.
